# From PubChem BioAssay (EPA / NIEHS)
# Activity calls are given as the source filed them. Rule for the calls: active = hit-call score of the fitted dose curve at least 0.9, where 1 is the maximum; inactive = score below 0.9.
# Read-out: Heat shock 70 kDa protein 1 (HSPA1A), gene 3303
# Experiment: LTEA_HepaRG_HSPA1A: Life Technologies and Expression Analysis (LTEA) Assay for Heat shock 70 kDa protein 1 (HSPA1A) using HepaRG (AID 2283502)
# Conditions: mRNA level, 48 h; actives raise or lower the signal
# Procedure: LTEA_HepaRG is a cell based, multiplexed-readout assay that uses HepaRG, a human liver cell line, with measurements taken at 48 hours after chemical dosing on a 96-well plate.LTEA_HepaRG_HSPA1A is one of 102 assay component(s) measured in the LTEA HepaRG cell culture assay. It is a marker of Oxidative Stress.Data from the assay component LTEA_HepaRG_HSPA1A was analyzed into 1 endpoint. This assay endpoint, LTEA_HepaRG_HSPA1A, was analyzed with bidirectional fitting relative to DMSO as the negative control and baseline of activity. Using a type of inducible reporter, measures of mRNA induction for gain or loss-of-signal activity can be used to understand regulation of transcription factor activity. To generalize the intended target to other relatable targets, this assay endpoint is annotated to the dna binding intended target family, where the subfamily is heat shock protein.
# A total of 1060 chemcials from the ToxCast library were tested in eight-point concentration-response experiments. Cell culture and cytotoxicity assays were conducted at Thermo Fisher Scientific's Custom Services facility (Madison, WI). A single lot of human HepaRG cells (Thermo Fisher Scientific, Frederick, MD) was used for the cell culture experiments. 96-well format collagen type I coated plates of human HepaRG cells were prepared using established methods. Briefly, cryopreserved HepaRG cells were thawed, plated at a density of approximately 100,000 cells/well in HepaRG Thaw, Plate, and General Purpose media (HPRG770, Thermo Fisher Scientific), and incubated for 48 hours. 0.5% DMSO was selected as vehicle control to balance the requisite need of DMSO in HepaRG cultures to maintain differentiation (for example, baseline metabolism, proportions of hepatocytes vs. cholangiocytes), while enabling further hepatic receptor pathway activation (for example, PXR and CAR) in response to chemical exposure. 48 hours after plating, the culture medium was replaced with HepaRG Serum-Free Incudtion Media. Cells were exposed to each test chemical in duplicate and maintained in CO2 incubators for another 48 hours. Chemical plates were thawed to room temperature and 200x concentrations of treatment groups were prepared. 8-point conentration-reponse curves were made with the highest exposure at 100 uM, followed by half-log dilutions, all in 0.5% DMSO. Each test plate contained variouse controls, induction positive controls (1mM phenobarbital), cytotoxicity positive controls ([…] aflatoxin B1), vehicle controls (0.5% DMSO), and total lysis controls (0.5% DMSO). Cell morphology images were taken using an Essen IncuCyte FLR automated microscope, with six 96-well plates imaged in about 24 minutes. Images were captured and exported and JPEG files. Spent culture media was transfered to black-well plates for the LDH assay, and remaining media was sorted at -80 C for later use. Cells were treated with RLT buffer and frozen until shipped for gene expression analysis. Total RNA was isolated from the cell suspension in 75 uL of Buffer RLT (Qiagen, Germantown, MD 20874) by Quintiles/Expression Analysis (Durham, NC) using a custom isolation procedure. Total RNA from each plate well was transferred to a preamplification plate. Fluidigm's 96.96 Dynamic ArrayTM (Fluidigm, Amsterdam, the Netherlands) technology was used for gene expression analyses by quantitative reverse transcription polymerase chain reaction (qRT-PCR, performed by Quintiles/Expression Analysis, Durham, NC)89. Standard TaqManTM Assays (Applied Biosystems/ThermoFisher Scientific, Foster City, CA) were used to assess the expression of 93 genes selected based on their selectivity and sensitivity to important hepatic receptors known to be modulated by environmental chemicals; importance in human hepatocyte functionality; and hepatotoxicity. […]
Structure (SMILES),outcome,AC50
COCCOCCOC,inactive,
CCOc1ccc2c(c1)C(C)=CC(C)(C)N2,inactive,
FC(F)(F)C(F)(F)C(F)(F)C(F)(F)C(F)(F)C(F)(F)CCI,inactive,
O=[N+]([O-])C(CO)(CO)CO,inactive,
OC[C@@H](O)[C@@H](O)[C@H](O)[C@H](O)CO,inactive,
Cc1nc(-c2ccc3c(c2)CCN(CCC2CCC(NC(=O)/C=C/c4ccc(F)cc4)CC2)CC3)no1 (stereo not given),inactive,
Nc1ccc2c(c1)C(=O)c1ccccc1C2=O,inactive,
Oc1ccc2ccccc2c1N=Nc1ccccc1,inactive,
CCNc1cccc(C)c1,inactive,
CCCCc1ccc2c(n1)[C@@H](c1ccc(OC)cc1C[C@H](C)C(=O)O)[C@H](C(=O)O)[C@H]2c1ccc2c(c1)OCO2,inactive,
NCC1(Cc2noc(=O)[nH]2)CCCCC1,inactive,
O=C(O)Cc1ccccc1Nc1c(Cl)cccc1Cl,inactive,
Nc1nc(N)c2nc(CNc3ccc(C(=O)N[C@@H](CCC(=O)O)C(=O)O)cc3)cnc2n1,inactive,
COc1cc(C=O)ccc1O,inactive,
NS(=O)(=O)c1cc2c(cc1Cl)NCNS2(=O)=O,inactive,
CCCCC(CC)COC(=O)CC(C(=O)OCC(CC)CCCC)S(=O)(=O)O (stereo not given),,38.1 µM (active)
COc1ccc(C)cc1N,inactive,
O=C(OCCCCCOC(=O)c1ccccc1)c1ccccc1,inactive,
CCCCCC(=O)O,inactive,
CCCCCCCCCCO,inactive,

Structure (SMILES),outcome,AC50
CCOC(=O)CCC(=O)OCC,,88.6 µM (active)
O=c1[nH]cc(F)c(=O)[nH]1,inactive,
Cc1c(C(=O)O)c(O)cc2c1C(=O)c1c(O)c([C@@H]3O[C@H](CO)[C@@H](O)[C@H](O)[C@H]3O)c(O)c(O)c1C2=O,inactive,
Cc1ccc(C(C)C)c(O)c1,inactive,
Cc1oc(-c2ccccc2)nc1CCOc1cccc2c1ccn2CCC(=O)O,inactive,
CCCCCCCCCCCCCCCC,inactive,
COCCOC[C@H](CC1(C(=O)NC2CCC(C(=O)O)CC2)CCCC1)C(=O)Oc1ccc2c(c1)CCC2 (stereo not given in full),inactive,
CC(=O)OCCOCCOCCOC(C)=O,inactive,
CCCCCCCC=O,inactive,
C=CCOC(=O)c1ccccc1C(=O)OCC=C,inactive,
CCOC(=O)C(C)(C)Oc1ccc(Cl)cc1,inactive,
CN1CCN(Cc2cc(-c3ccc4[nH]c(=O)oc4c3)co2)[C@@H](c2ccc(F)cc2)C1,inactive,
CC(=O)C(C)=CC1C(C)=CCCC1(C)C (stereo not given),inactive,
Cc1ccc2ncccc2c1,inactive,
Cc1cccc([N+](=O)[O-])c1C,inactive,
CCCCCCCCCCCC(=O)OC,inactive,
Nc1ccc(S(=O)(=O)c2ccc(N)cc2)cc1,inactive,
Cc1cc(NC(=O)C(=O)O)cc(C)c1Oc1ccc(O)c2c1CCC2,inactive,
Cc1cc(=O)[nH]c(=S)[nH]1,inactive,
Cc1cccc(C)c1O,inactive,
